# Source: PubChem BioAssay
# The source made the active and inactive calls.
# Experiments:
# [1] = system: PRMT1 (protein arginine N-methyltransferase 1); test: small molecules binding arginine methyltransferase PRMT1 – biochemical, small-molecule microarray, 635 nm fluorescence, primary screen (AID 1088); settings: higher = more signal;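 further: binding of Prmt1 protein to compounds spotted on small-molecule microarray slides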
# [2] = growth effects on S. cerevisiae YJM789 – YJM789 clinical isolate, OD600, 24 h, basal, primary screen (AID 1089); settings: higher = more signal, called active from +8 up or from −8 down;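 further: growth of clinical yeast isolate S. cerevisiae YJM 789 seeded 1000 cells per well; test concentration not given here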
# [3] = S. pombe growth modifiers, basal conditions – strain 972, OD600, 24 h, no modulator, primary screen (AID 1090);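 further: basal condition with compound alone and no growth modifier present; test concentration not given here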; settings: S. pombe 972 growth, higher = more signal, called active from +8 up or from −8 down
# [4] = budding yeast growth modifiers under rapamycin – strain BY4716, OD600, 96 h, primary screen (AID 1091); further: test concentration not given here; settings: S. cerevisiae BY4716 + rapamycin, higher = more signal, called active from +8 up or from −8 down
# [5] = molecular target: Torsin-1A-interacting protein 2 (Homo sapiens) (UniProt Q8NFQ8); test: small molecules binding lysate-expressed LULL1 – cell lysate, human LULL1 lysate, 635/667 nm fluorescence, primary screen (AID 1092); settings: small-molecule microarray, hLULL1 lysate binding, 635 nm fluorescence; higher = more signal;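 further: probe is lysate of COS7 cells overexpressing human LULL1; score merges per-feature 667 nm fluorescence with signal-to-noise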
# Chain of Torsin-1A-interacting protein 2 (Homo sapiens) (Q8NFQ8 whole entry, looked up): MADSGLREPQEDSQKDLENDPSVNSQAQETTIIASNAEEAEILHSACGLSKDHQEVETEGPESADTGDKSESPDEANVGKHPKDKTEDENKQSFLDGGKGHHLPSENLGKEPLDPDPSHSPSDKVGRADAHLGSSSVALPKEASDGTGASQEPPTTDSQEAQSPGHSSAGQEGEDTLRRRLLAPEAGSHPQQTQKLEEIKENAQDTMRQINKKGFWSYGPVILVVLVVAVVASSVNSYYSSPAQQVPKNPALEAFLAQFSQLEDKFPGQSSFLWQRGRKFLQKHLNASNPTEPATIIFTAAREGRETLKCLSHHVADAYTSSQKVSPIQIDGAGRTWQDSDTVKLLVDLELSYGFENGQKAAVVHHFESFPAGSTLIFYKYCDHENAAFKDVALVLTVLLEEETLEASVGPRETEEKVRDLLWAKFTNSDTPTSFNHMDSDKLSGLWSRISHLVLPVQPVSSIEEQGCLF
# [6] = optical density change of DRC41 E. coli – strain DRC41, OD650, 24 h, E. coli filamentation project, primary screen (AID 1093);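 further: MC1000 strain lacking acrAB efflux and sulA so SOS filamentation is blocked; test concentration not given here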; settings: E. coli DRC41 growth, higher = more signal, called active from +8 up or from −8 down
# [7] = probe aLefty2 binding to arrayed compounds – biochemical, biotinylated probe, 635/667 nm fluorescence, primary screen (AID 1094); settings: small-molecule microarray, higher = more signal;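 further: score merges spot fluorescence near 667 nm with spot signal-to-noise ratio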
# [8] = system: Noggin (protein binding on small-molecule microarray); test: small molecules binding Noggin protein – biochemical, 635/667 nm fluorescence, primary screen (AID 1095); settings: 635 nm fluorescence, higher = more signal;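 further: score merges 667 nm feature fluorescence with signal to noise over triplicate slides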
# [9] = molecular target: Neurogenic locus notch homolog protein 3 (Homo sapiens) (UniProt Q9UM47); test: small molecules binding NOTCH3 protein – biochemical, 635/667 nm fluorescence, primary screen (AID 1096); settings: small-molecule microarray, 635 nm fluorescence, higher = more signal
# Chain of Neurogenic locus notch homolog protein 3 (Homo sapiens) (Q9UM47 whole entry, looked up): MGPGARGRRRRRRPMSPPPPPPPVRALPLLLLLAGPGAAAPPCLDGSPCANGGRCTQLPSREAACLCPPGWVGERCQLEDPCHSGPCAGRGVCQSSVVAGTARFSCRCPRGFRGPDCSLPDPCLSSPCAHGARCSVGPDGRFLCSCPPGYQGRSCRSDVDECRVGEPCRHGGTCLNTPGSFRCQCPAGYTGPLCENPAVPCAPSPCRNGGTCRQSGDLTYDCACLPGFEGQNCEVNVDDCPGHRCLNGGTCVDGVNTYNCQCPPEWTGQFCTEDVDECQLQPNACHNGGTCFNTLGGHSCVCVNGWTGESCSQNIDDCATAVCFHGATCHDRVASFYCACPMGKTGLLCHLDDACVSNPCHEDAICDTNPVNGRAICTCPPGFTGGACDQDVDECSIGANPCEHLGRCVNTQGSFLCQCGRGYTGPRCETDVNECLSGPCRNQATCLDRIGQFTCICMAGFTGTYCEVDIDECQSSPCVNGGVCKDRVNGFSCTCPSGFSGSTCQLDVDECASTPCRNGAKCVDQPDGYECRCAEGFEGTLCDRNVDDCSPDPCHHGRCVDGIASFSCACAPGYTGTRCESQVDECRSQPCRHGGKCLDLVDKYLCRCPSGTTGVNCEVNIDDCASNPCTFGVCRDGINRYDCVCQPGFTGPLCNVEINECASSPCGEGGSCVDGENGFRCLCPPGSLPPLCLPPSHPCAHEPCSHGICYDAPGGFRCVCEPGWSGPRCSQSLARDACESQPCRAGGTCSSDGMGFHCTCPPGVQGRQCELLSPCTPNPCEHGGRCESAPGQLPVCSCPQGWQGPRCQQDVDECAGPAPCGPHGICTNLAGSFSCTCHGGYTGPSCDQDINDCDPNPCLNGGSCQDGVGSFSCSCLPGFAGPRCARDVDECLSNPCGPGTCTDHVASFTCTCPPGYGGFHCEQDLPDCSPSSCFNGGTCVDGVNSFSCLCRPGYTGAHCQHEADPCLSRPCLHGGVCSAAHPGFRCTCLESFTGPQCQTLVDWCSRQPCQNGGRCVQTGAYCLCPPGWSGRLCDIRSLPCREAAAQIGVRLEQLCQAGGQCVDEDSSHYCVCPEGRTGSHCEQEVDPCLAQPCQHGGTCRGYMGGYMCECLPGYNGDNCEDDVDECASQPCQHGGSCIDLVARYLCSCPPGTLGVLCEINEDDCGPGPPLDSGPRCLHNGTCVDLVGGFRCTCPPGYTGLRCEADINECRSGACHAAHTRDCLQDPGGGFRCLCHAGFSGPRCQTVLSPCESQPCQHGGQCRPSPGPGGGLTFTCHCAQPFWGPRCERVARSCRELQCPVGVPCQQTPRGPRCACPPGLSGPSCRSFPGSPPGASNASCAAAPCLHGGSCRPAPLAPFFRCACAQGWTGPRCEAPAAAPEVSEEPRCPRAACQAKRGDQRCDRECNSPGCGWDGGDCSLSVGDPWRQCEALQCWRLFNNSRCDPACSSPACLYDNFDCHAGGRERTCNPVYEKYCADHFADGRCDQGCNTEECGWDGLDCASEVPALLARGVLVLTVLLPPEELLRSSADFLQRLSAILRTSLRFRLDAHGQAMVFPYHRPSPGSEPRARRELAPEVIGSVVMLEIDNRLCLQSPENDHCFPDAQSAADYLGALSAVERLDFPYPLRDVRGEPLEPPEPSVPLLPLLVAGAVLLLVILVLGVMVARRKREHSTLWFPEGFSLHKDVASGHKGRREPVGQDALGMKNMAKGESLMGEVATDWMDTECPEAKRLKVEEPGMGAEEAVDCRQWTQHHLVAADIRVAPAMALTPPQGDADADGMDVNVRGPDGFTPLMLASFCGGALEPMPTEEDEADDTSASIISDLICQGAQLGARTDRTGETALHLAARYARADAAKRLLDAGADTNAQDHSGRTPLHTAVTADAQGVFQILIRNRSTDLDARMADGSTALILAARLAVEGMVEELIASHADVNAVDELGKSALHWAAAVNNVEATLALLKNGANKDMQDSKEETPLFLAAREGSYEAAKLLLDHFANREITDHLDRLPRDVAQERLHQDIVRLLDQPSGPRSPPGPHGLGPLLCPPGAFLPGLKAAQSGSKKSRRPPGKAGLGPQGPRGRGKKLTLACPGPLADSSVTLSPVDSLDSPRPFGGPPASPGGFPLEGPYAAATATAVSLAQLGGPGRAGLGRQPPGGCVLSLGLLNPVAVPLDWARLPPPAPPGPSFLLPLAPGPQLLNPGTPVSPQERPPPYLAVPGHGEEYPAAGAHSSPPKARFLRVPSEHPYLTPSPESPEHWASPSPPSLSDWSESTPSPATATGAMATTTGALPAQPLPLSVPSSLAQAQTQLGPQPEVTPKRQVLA
# [10] = probe aEGFR binding to arrayed compounds – biochemical, biotinylated probe, 635/667 nm fluorescence, primary screen (AID 1097); settings: small-molecule microarray, higher = more signal;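 further: probe is a biotinylated anti-EGFR antibody binding compounds printed on slides; score combines fluorescence near 667 nm and signal to noise of each spot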
# [11] = system: Plasmodium falciparum Sir2 (PF13_0152, Sir2A); test: Plasmodium falciparum Sir2A binding compounds – biochemical, small-molecule microarray, 635 nm fluorescence, primary screen (AID 1098); settings: fluorescence 635 nm, higher = more signal;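 further: score merges spot fluorescence intensity with its signal-to-noise ratio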
# [12] = probe aDKK1 binding to arrayed compounds – biochemical, biotinylated probe, 635/667 nm fluorescence, primary screen (AID 1099); settings: small-molecule microarray, higher = more signal;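 further: score merges 667nm spot fluorescence with signal to noise across triplicate slides; reference of the scale not given here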
# [13] = probe aCHRDL2 binding to arrayed compounds – biochemical, biotinylated probe, 635/667 nm fluorescence, primary screen (AID 1100); settings: small-molecule microarray, higher = more signal
# [14] = change in splice reporter luminescence, either direction, cell-based, HEK293, spliceosome inhibition project, primary screen (AID 1101); settings: HEK293 splicing luciferase reporter, 24 h, higher = more signal, called active from +8 up or from −8 down;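 further: HEK293 cells carrying a splicing-competent luciferase reporter gene; test concentration not given here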
# [15] = molecular target: Fibroblast growth factor 10 (Homo sapiens) (UniProt O15520); test: compounds binding fibroblast growth factor 10 – biochemical, small-molecule microarray, 635 nm fluorescence, primary screen (AID 1102); settings: FGF10 binding, fluorescence 635 nm, higher = more signal
# Chain of Fibroblast growth factor 10 (Homo sapiens) (O15520 whole entry, looked up): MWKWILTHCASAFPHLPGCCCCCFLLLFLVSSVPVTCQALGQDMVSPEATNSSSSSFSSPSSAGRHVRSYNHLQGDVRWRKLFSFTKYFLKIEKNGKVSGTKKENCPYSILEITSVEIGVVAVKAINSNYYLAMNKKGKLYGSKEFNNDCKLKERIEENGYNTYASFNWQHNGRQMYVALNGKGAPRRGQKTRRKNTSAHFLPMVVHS
# [16] = system: glycogen synthase kinase-3 (GSK3A per assay name; protocol says GSK3B); test: compounds binding glycogen synthase kinase-3 – biochemical, small-molecule microarray, 635 nm fluorescence, GSK3A, primary screen (AID 1103); settings: fluorescence 635 nm, higher = more signal; further: the record names both GSK3A and GSK3B
# [17] = molecular target: Epidermal growth factor receptor (Homo sapiens) (UniProt P00533); test: compounds binding epidermal growth factor receptor – biochemical, small-molecule microarray, 635 nm fluorescence, primary screen (AID 1104); settings: EGFR binding, higher = more signal;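 further: score merges 667 nm emission intensity with spot signal to noise over triplicate slides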
# Chain of Epidermal growth factor receptor (Homo sapiens) (P00533 whole entry, looked up): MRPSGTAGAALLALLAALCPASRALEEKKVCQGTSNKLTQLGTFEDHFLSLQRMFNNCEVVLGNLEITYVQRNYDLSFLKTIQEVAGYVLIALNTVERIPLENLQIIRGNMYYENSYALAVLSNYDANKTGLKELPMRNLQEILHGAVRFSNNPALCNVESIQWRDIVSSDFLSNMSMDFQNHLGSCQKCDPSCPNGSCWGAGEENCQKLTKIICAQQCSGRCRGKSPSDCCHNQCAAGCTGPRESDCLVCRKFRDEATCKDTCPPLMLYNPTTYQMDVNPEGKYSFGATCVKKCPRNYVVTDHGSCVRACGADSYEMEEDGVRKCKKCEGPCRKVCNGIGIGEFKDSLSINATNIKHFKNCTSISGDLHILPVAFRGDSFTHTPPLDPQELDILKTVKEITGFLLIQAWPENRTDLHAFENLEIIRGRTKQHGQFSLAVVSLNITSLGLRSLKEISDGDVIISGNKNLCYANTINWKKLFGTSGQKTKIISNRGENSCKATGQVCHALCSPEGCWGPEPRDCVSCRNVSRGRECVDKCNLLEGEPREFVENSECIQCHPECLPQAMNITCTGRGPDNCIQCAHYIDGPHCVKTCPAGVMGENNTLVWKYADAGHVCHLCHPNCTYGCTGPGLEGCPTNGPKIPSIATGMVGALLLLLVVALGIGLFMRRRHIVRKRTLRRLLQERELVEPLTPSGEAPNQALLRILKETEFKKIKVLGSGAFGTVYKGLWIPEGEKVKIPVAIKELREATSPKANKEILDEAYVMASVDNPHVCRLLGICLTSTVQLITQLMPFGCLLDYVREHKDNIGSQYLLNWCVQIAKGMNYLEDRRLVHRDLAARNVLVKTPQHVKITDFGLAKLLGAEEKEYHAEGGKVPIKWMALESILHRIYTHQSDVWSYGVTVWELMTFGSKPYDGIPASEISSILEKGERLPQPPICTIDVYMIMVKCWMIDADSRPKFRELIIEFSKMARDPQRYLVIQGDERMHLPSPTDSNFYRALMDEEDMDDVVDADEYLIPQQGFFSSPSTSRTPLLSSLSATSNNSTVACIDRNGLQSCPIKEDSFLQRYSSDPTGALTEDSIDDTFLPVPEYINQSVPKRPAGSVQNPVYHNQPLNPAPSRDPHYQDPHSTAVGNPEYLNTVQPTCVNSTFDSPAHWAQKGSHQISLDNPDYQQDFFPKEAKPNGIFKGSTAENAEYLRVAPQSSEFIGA
# [18] = molecular target: Follistatin-related protein 3 (Homo sapiens) (UniProt O95633); test: compounds binding follistatin-related protein 3 – biochemical, small-molecule microarray, 635 nm fluorescence, primary screen (AID 1105); settings: FSTL3 binding, higher = more signal;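 further: score merges emission near 667 nm and signal to noise per printed spot across three slides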
# Chain of Follistatin-related protein 3 (Homo sapiens) (O95633 whole entry, looked up): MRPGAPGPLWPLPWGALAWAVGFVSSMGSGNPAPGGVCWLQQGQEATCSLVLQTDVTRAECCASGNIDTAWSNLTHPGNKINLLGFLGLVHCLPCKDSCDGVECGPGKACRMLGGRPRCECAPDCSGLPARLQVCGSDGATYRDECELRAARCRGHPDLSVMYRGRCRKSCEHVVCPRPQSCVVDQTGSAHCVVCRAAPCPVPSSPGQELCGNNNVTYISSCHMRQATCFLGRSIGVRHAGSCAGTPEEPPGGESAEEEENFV
# [19] = molecular target: Dickkopf-related protein 1 (Homo sapiens) (UniProt O94907); test: small molecules binding DKK1 protein – biochemical, small-molecule microarray, 635 nm fluorescence scan, primary screen (AID 1106); settings: higher = more signal;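 further: score merges emission near 667 nm with signal to noise over three replicate slides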
# Chain of Dickkopf-related protein 1 (Homo sapiens) (O94907 whole entry, looked up): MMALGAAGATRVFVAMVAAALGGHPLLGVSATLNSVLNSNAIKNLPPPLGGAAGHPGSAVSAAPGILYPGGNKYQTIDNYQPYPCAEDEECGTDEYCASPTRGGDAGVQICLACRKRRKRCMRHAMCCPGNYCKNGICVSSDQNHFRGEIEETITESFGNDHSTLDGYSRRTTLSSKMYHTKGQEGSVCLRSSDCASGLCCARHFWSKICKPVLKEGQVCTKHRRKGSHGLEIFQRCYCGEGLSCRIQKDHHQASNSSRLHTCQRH
# [20] = system: Inhibin beta A chain (activin A); test: small molecules binding activin A – biochemical, small-molecule microarray, 635 nm fluorescence scan, primary screen (AID 1107); settings: INHBA, higher = more signal;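 further: mouse activin A protein probed at 4.33 µg/mL on printed slides; score merges bound-protein fluorescence near 667 nm with spot signal-to-noise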
Structure (SMILES),composite z-score [1],z-score [2],z-score [3],z-score [4],composite z-score [5],z-score [6],composite z-score [7],composite z-score [8],composite z-score [9],composite z-score [10],composite z-score [11],composite z-score [12],composite z-score [13],z-score [14],composite z-score [15],composite z-score [16],composite z-score [17],composite z-score [18],composite z-score [19],composite z-score [20]
C=CCOC(=O)[C@H]1[C@@H]2C(=O)O[C@@H](c3ccccc3)[C@@H](c3ccccc3)N2[C@@H](c2ccc(OCCOC(=O)[C@H]3C[C@H]4C(=O)N[C@@H](CCCCN(C)C)C(=O)N4[C@H]3c3ccc(O)cc3)cc2)[C@]12C(=O)Nc1ccccc12,1.54,-0.0535 (inactive),-1.03 (inactive),-0.713 (inactive),2.49,-0.296 (inactive),0.155,1.83,1.06,0.0088,0.436,0.638,0.4,-0.226 (inactive),1,0.957,0.606,1.4,0.805,1.04
COC(=O)[C@@]1(Cc2ccccc2)[C@H]2c3cc(C(=O)N4CCCC4)n(Cc4ccccc4)c3C[C@H]2CN1C(=O)c1ccccc1,-0.089,-0.0324 (inactive),0.58 (inactive),1.55 (inactive),3.41,-0.745 (inactive),0.432,0.0362,1.05,0.416,1.1,0.854,0.94,-2.8 (inactive),1.12,0.882,0.0075,0.96,-0.197,0.675
COc1ccccc1CN1C(=O)c2ccccc2[C@](Cc2ccccc2I)(C(=O)NCCN2CCOCC2)[C@@H]1c1ccc(CO)cc1,1.54,-2.4 (inactive),0.548 (inactive),-0.168 (inactive),3.27,0.0429 (inactive),-0.0028,1.12,1.09,-0.0502,1.62,-0.0631,0.227,0.233 (inactive),1.02,1.31,1.05,1.46,0.635,0.437
COCCOC(=O)N1C(=O)[C@@]2(c3ccccc31)[C@H](c1ccccc1OCCO)N1[C@H](c3ccccc3)[C@H](c3ccccc3)OC(=O)[C@H]1[C@@H]2C(=O)N1CCc2cc(OC)c(OC)cc2C1,1.52,2.11 (inactive),1.99 (inactive),6.86 (inactive),2.01,0.344 (inactive),0.0706,1.34,1.04,0.0556,1.1,0.153,0.49,-1.42 (inactive),0.658,1.28,0.261,0.788,0.424,0.41
C[N+](C)(C)CCCCCCNC(=O)[C@@H]1C[C@@H]2C(=O)NCC(=O)N2[C@@H]1c1ccc(O)cc1,1.53,0.302 (inactive),0.274 (inactive),-0.0145 (inactive),2.39,-0.239 (inactive),-0.0942,1.53,1.06,-0.141,1.43,-0.171,0.135,0.605 (inactive),0.963,0.657,0.0357,1.39,1.19,0.277
[N-]=[N+]=NCc1ccccc1C[C@]1(C(=O)NCCN2CCOCC2)N=C(c2ccc(OCCCO)cc2)O[C@H]1c1ccccc1,1.54,-2.01 (inactive),-0.85 (inactive),-2.06 (inactive),3.22,0.677 (inactive),-0.0519,1.88,0.626,-0.0382,1.69,0.103,0.826,-0.326 (inactive),1.04,1.28,-0.329,0.0637,-0.781,0.527
CN(C)C(=O)[C@@]1(CCC(=O)OC(C)(C)C)N=C(c2ccc(OCCCO)cc2)O[C@H]1c1ccccc1N=[N+]=[N-],1.54,0.82 (inactive),0.217 (inactive),0.701 (inactive),3.82,-0.0123 (inactive),0.126,1.09,1.09,0.101,1.33,0.813,0.837,0.101 (inactive),1.46,0.253,0.334,1.4,0.648,0.707
O=C(NCc1ccccc1)[C@]1(Cc2ccccc2)N=C(c2ccc(OCCCO)cc2)O[C@@H]1c1ccccc1,0.882,1.83 (inactive),1.26 (inactive),18.9 (active),2.68,-1.26 (inactive),0.0609,-0.102,0.256,0.676,-0.0602,0.857,0.75,-0.0706 (inactive),0.154,0.789,0.178,-0.11,-0.565,0.672
Cc1ccccc1C(O)C1C=CC2C(=O)N(Cc3ccccc3)C(=O)C2N1n1cnnc1 (stereo not given),0.601,-1.26 (inactive),0.658 (inactive),-0.796 (inactive),2.38,-0.0518 (inactive),0.0873,0.162,1.05,0.045,0.996,0.363,0.118,-0.512 (inactive),0.517,0.644,-0.126,0.834,0.189,0.837
COCCOC(=O)N1C(=O)[C@@]2(c3cc(C#CCCO)ccc31)[C@H](c1ccc(OCCO)cc1)N1[C@H](c3ccccc3)[C@H](c3ccccc3)OC(=O)[C@H]1[C@@H]2C(=O)N1CCc2cc(OC)c(OC)cc2C1,1.55,2.59 (inactive),1.28 (inactive),4.19 (inactive),2.48,0.37 (inactive),0.022,1.05,1.13,0.0365,1.29,-0.0877,0.232,0.309 (inactive),1.16,1.31,0.58,0.882,0.582,0.413
